According to PubChem BioAssay (NCATS):
Records with an inconclusive call do not appear. Active and inactive are the calls of the source. The call rests on the fitted dose curve; in most records, active means well fitted curve in the direction sought with a large enough effect; inconclusive means small, poorly fitted or top-dose-only effect, or another doubt; inactive means no such curve, though single readings can be large; an effect the other way counts as inactive or inconclusive.

Columns and labels:
[1] = qHTS for Inhibitors of Plasmodium falciparum (DD2) proliferation (AID 504314);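 further: parasite DNA measured by SYBR Green fluorescence after red cell lysis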
Method in brief: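 SYBR Green growth assay: 72 h compound exposure of infected red cells (2.5% hematocrit, 0.3% parasitemia), then lysis and overnight dye staining, fluorescence 485/535 nm. Values scaled between DMSO and 0.29 uM artemisinin controls.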

[2] = qHTS for Inhibitors of Plasmodium falciparum (7G8) proliferation (AID 504316); further: series mostly up to about 6.7 µM; nearly all actives have a fitted effect of over 65% in size
Method in brief: (§1)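 Parasite growth measured as SYBR Green DNA fluorescence (ex 485, em 535 nm) after overnight lysis following 72 h culture at 37 °C, 0.3% parasitemia, 2.5% hematocrit. Values normalized against DMSO and 0.29 uM artemisinin controls, with plate-stack correction.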

[3] = qHTS for Inhibitors of Plasmodium falciparum (HB3) proliferation (AID 504318); further: nearly all actives have a fitted effect of over 60% in size
Method in brief: as §1

[4] = qHTS for Inhibitors of Plasmodium falciparum (CP250) proliferation (AID 504320)
Method in brief: as §1

Measured: Potency

COC(=O)C1=C(C(=O)OC)[C@@H]2N(Cc3ccccc3)c3ccccc3[C@@]23C[C@@H](C(=O)OC)N(C(=O)C2CCC2)C3=N1
inactive: [1] | [2] | [3] | [4]
